Measured values taken from the supplement of paper PMC7366291.
Structures can show the parent of a compound that is named as a salt.

Each compound was assayed on Danio rerio Tg(wt1b:EGFP) embryo, pronephros (assay: fraction of imaged embryos annotated as normal kidney; higher = less nephrotoxic; extreme values may be limits of the assay). Details: 25 µM; exposure: 24-48 hpf.
Summary of the method: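 Dechorionated Tg(wt1b:EGFP) zebrafish embryos were exposed in 12-well plates to 25 μM compound in 0.5% DMSO, 5 mM HEPES-buffered E3 with 0.003% PTU, from 24 to 48 hpf at 28.5°C. Tricaine-anaesthetised larvae were oriented dorsally in agarose-filled 96-well plates, and pronephroi were imaged by widefield fluorescence (470 nm, 10 z-slices). Each embryo was manually annotated from maximum projections. The read-out is the fraction of embryos per treatment assigned to the normal-kidney category.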

SMILES | fraction of imaged embryos annotated as normal kidney
N[C@@H]1C[C@H]1c1ccccc1 [Tranylcypromine hydrochloride] | 0.727
CC(C)N(CCC(C(N)=O)(c1ccccc1)c1ccccn1)C(C)C (configuration not stated) [Disopyramide] | 0.667
CCNCC(O)c1cccc(O)c1 (configuration not stated) [Etilefrine hydrochloride] | 0.833
CO[C@]12C[C@@H](COC(=O)c3cncc(Br)c3)CN(C)[C@@H]1Cc1cn(C)c3cccc2c13 [Nicergoline] | 1
C#C[C@]1(O)CC[C@H]2[C@@H]3CCC4=CC(=O)CC[C@]4(C)[C@H]3CC[C@@]21C [Ethisterone] | 0.909
NCCc1c[nH]c2ccc(O)cc12 [Serotonin hydrochloride] | 0.667
C[C@@H]1C[C@@H]([C@H](O)CC2CC(=O)NC(=O)C2)C(=O)[C@@H](C)C1 [Cycloheximide] | 0.2
CCC1=C[C@H]2CN3CCc4c([nH]c5ccccc45)[C@](C(=O)OC)(C2)[C@H]13 [Catharanthine] | 0.833
CC(=O)O[C@H]1C[C@@H]2CC[C@@H]3[C@H](CC[C@@]4(C)[C@H]3C[C@H]([N+]3(C)CCCCC3)[C@@H]4OC(C)=O)[C@@]2(C)C[C@@H]1[N+]1(C)CCCCC1 [Pancuronium bromide] | 1
CC(C)[N+](C)(CCC(C(N)=O)(c1ccccc1)c1ccccc1)C(C)C [Isopropamide iodide] | 0.818
CN1C(=O)CCS(=O)(=O)C1c1ccc(Cl)cc1 (configuration not stated) [Chlormezanone] | 0.545
CC(CCc1ccccc1)NC(C)C(O)c1ccc(O)cc1 (configuration not stated) [Nylidrin] | 0.917
